# ERAP1 inh – blocks human ERAP1 aminopeptidase activity. Q9NZ08. recombinant ERAP1, Leu-AMC fluorescence, 60 min. inhibition, % at 10.7 µM. hit rate 0.15% among 340,000;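 active = mean replicate inhibition of at least 30%, or all replicates individually reaching that 30% level; inactive = mean below 30% and not every replicate reaching it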;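 also: 0% = neutral control wells and 100% = L-leucinethiol positive control wells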
# MLL AF4-AF9 inh – MLL-AF4/AF9 protein interaction inhibition; P42568; AlphaScreen, biotin-AF4 peptide binding to FLAG-AF9; inhibition, % at 10 µM; hit rate 0.47% among 350,000; AID 651704;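 active = every replicate reaching a set inhibition limit, whatever the replicate mean, cut at about 25% in these data; inconclusive = mean inhibition reaches that limit but some replicates miss it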;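 also: 0% = plate neutral control median and 100% = total signal loss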
# FGF22 binding – binders of recombinant human FGF22 by thermal shift; hit rate 1.5% among 340,000; SYPRO orange fluorescence; percent of sucrose octasulfate shift, DMSO zero; Q9HCT0; activity (Tm shift, normalised), % at 9.99 µM;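 active = mean Tm shift, scaled 0 neutral to 100 positive control, at about 1.3% or above, every replicate too, limit read from the data; inconclusive = no clear call, values can overlap the other calls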
# Target sequence (Q9HCT0 whole entry, looked up): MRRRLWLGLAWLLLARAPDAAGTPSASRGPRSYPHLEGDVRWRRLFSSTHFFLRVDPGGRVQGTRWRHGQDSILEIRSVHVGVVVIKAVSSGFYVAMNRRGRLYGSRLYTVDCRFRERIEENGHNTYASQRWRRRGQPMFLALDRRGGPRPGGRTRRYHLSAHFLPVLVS
# DENV2 CPE rescue – inhibitors of DENV2 cytopathic effect. DENV2-infected cells, cytopathic effect rescue, plate reader. CPE inhibition, % at 9.99 µM. hit rate 1.7% among 350,000. AID 651640; in the data active = CPE inhibition above about 20%, passing the limit was not always enough; inconclusive = no clear call, values can overlap the other calls; tested in BHK-21 cells;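 also: 0% = median of neutral control wells and 100% = median of positive control wells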
# RAD52 inh – RAD52 (human) annealing inhibition; P43351; recombinant RAD52 DNA annealing, FRET fluorescence; inhibition, % at 18.7 µM; hit rate 0.46% among 360,000; AID 651710;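 active = every replicate showing at least 50% inhibition; inconclusive = mean inhibition at least 50% but not in every replicate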
# Target sequence (P43351 whole entry, looked up): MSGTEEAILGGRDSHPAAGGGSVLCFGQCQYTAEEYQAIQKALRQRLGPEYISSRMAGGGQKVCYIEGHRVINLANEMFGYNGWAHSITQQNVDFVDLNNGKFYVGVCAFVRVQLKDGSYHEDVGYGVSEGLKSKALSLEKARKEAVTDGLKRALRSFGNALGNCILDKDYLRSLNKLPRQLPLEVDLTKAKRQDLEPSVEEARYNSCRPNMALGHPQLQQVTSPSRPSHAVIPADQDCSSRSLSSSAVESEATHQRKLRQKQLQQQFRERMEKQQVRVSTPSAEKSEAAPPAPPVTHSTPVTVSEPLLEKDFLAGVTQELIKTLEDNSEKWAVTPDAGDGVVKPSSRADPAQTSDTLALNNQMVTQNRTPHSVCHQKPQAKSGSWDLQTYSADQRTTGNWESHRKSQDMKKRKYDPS
# An asterisk follows results filed as active; ? = inconclusive; . = not tested or not shown. A selection: hits, their analogues and other compounds. The true share with any hit is near 4%.
SMILES,ERAP1 inh,MLL AF4-AF9 inh,FGF22 binding,DENV2 CPE rescue,RAD52 inh
CO[C@@H]1CN(C)C(=O)c2cc(NC(=O)C3CCCC3)ccc2OC[C@@H](C)N(CCC(F)(F)F)C[C@H]1C,1.8,1.1,-0.3,-0.7,20.4
Cc1ccc(S(=O)(=O)N[C@@H]2CC[C@@H](CCNC(=O)C3CCOCC3)O[C@H]2CO)cc1,3.8,-8.7,1.2,21.1*,2.3
Cc1ccc(S(=O)(=O)N2C[C@@H](O)COC[C@H]3O[C@@H](CC(=O)N[C@H]4CCN(Cc5ccccc5)C4)CC[C@@H]32)cc1,-0.4,4.7,0.0,-7.5,5.7
C[C@H](CO)N1C[C@H](C)[C@H](CN(C)Cc2ccncc2)OCCCC[C@H](C)Oc2ccc(NS(=O)(=O)c3ccccc3)cc2C1=O,-4.4,-1.8,0.8,73.0*,25.6
COc1ccc(NC(=O)N2[C@@H]3CNC[C@H]2C3c2ccc(-c3ccccc3)cc2)cc1 (some centres undefined),9.5,10.6,.,?,38.7
COc1ccc(-c2cc(C#N)nc(Cl)n2)cc1,.,-1.6,0.1,-0.2,0.7
C[C@@H]1CN([C@H](C)CO)S(=O)(=O)c2ccc(C#CC3CCCC3)cc2O[C@H]1CN(C)C,-8.5,3.9,-0.4,61.2*,26.8
CO[C@H]1CN(C)C(=O)c2cc(NC(C)=O)ccc2OC[C@H](C)N(CCc2ccccc2)C[C@H]1C,-3.3,5.0,-0.4,-4.7,-15.5
FC(F)(F)c1ccccc1Cc1c(-c2cccc(Br)c2)nc2ccc(Br)cn12,1.6,1.7,19.9*,6.6,-27.5
COc1ccc(C(=O)Nc2ccc(Nc3ccccc3)cc2)cc1[N+](=O)[O-],-4.3,2.3,-0.1,39.8*,3.2
Cc1noc(C)c1NC(=O)Nc1ccc2c(c1)CC(=O)N([C@H](C)CO)C[C@H](C)[C@H](CN(C)C(=O)Nc1ccc(F)cc1)O2,-2.5,2.9,0.2,7.2,-6.4
C/C=C/c1ccc2c(c1)O[C@@H](CN(C)Cc1ccccn1)[C@@H](C)CN([C@H](C)CO)S2(=O)=O,-3.0,0.9,0.3,-2.7,-3.5
C[C@@H]1CN([C@H](C)CO)S(=O)(=O)c2ccc(-c3ccccc3F)cc2O[C@H]1CN(C)Cc1ccncc1,-2.5,10.3,-0.8,29.4*,14.1
Cc1ccc(C)c(NC(=O)CCC(=O)N/N=C/c2ccc3c(c2)OCO3)c1,10.3,-8.9,43.4*,1.7,11.2
CCOc1ccc(C2NC(=O)NC(C)=C2C(=O)OCc2ccccc2)cc1 (centres undefined),-4.2,-1.9,0.0,-0.1,-3.0
Cc1cc(Br)ccc1NC(=O)CNC(=O)Cc1ccc(S(=O)(=O)N2CCOCC2)s1,-2.7,1.2,.,39.1*,-19.3
CCOc1ccc(CCN2C(=S)N([C@@H](Cc3ccc(O)cc3)CN3CCC[C@@H]3CN3C(=S)NC[C@@H]3CC(C)C)C[C@@H]2Cc2ccccc2)cc1,.,-13.0,0.0,1.0,-23.1
COc1cccc(NC(=O)N(C)C[C@@H]2OCc3cnnn3CCCC(=O)N([C@@H](C)CO)C[C@@H]2C)c1,3.7,0.5,0.7,79.3*,15.0
CCCCC1=CC2=CC(=O)C(C)(OC(=O)CC)C(=O)C2=CN1c1cccc(C#N)c1 (centres undefined),5.5,-5.2,-0.2,25.8*,-13.7
O=C(NC1CCC1)[C@@H]1[C@@H](CO)[C@@H]2Cn3c(ccc(C4=CCCC4)c3=O)[C@@H]2N1C(=O)C1CCC1,-1.9,-12.4,.,-9.1,-15.7
CC(C)(C)C(=O)Nc1nc2c(s1)CN(Cc1ccccc1)CC2,-3.8,5.8,43.2*,5.5,-39.7
C[C@@H]1CN([C@@H](C)CO)C(=O)c2cc(-c3cccc(C(=O)N(C)C)c3)cnc2O[C@@H]1CN(C)S(=O)(=O)c1ccccc1,1.4,-5.8,0.3,-5.5,2.3
CCCc1nn(-c2cc(Cl)ccc2OC)c2c1C(=O)CCC2,-1.5,2.3,0.0,4.0,1.7
COc1cccc(NC(=O)Nc2ccc3c(c2)C(=O)N(C)C[C@H](OC)[C@H](C)CN[C@@H](C)CO3)c1,3.1,7.9,-0.3,-13.8,41.3
CCS(=O)(=O)Nc1ccc2c(c1)C(=O)N(C)[C@H]1CC[C@H](CC(=O)OC)O[C@@H]1CO2,1.5,-3.8,.,7.5,0.4
SMILES,ERAP1 inh,MLL AF4-AF9 inh,FGF22 binding,DENV2 CPE rescue,RAD52 inh
Cc1cccc(OCC(=O)NCC(=O)N/N=C/c2ccccc2)c1,-3.9,-6.4,42.9*,-0.5,-11.7
OC(CNC1CCCCCC1)COc1cccc2ccccc12 (centres undefined),2.7,3.6,0.1,-3.0,-14.4
O=S(=O)(N[C@H]1CC[C@H](CCn2cc(-c3cccc(F)c3)nn2)O[C@H]1CO)c1ccc(Cl)cc1,-5.9,-1.1,0.5,5.8,-12.7
O=C(CN1CCOCC1)NCC[C@H]1CC[C@@H](NC(=O)Cc2ccccn2)[C@@H](CO)O1,0.9,1.0,0.0,-2.4,-19.0
CN(CCc1ccccc1)C(=O)c1ccc(NC(=O)Cc2ccc(NC(=O)C3CCN(C(=O)C4CCC4)CC3)cc2)cc1,-0.7,28.2*,39.6,-3.8,-12.5
C[C@@H]1CCCCO[C@@H](CN(C)S(=O)(=O)c2cccs2)[C@H](C)CN([C@@H](C)CO)C(=O)c2cc(NS(=O)(=O)c3ccc(F)cc3)ccc2O1,-3.1,-4.8,0.0,-12.4,15.9
C[C@@H]1CCCCO[C@@H](CN(C)S(=O)(=O)c2cn(C)cn2)[C@H](C)CN([C@@H](C)CO)C(=O)c2cc(NS(=O)(=O)c3ccc(Cl)cc3)ccc2O1,-2.9,-17.3,0.6,28.2*,-11.9
COc1ccc(-c2nc(CCl)cs2)cc1,-0.3,-9.7,43.0*,3.6,2.1
CC1(Oc2cccc(F)c2)CCN(Cc2csc3ccccc23)C1 (centres undefined),0.9,3.1,-0.4,?,-6.1
O=C(NNC(=S)Nc1ccc(F)c(Cl)c1)C1CC1,7.3,-2.6,0.1,17.6,-15.6
C/C=C(\C)C(=O)Nc1cccc(C2=NOC3(C2)C[C@@H](C(N)=O)N(C(=O)c2ccccc2C(=O)c2ccccc2)C3)c1 (some centres undefined),1.0,-11.6,0.0,22.7*,-13.9
O=C(C[C@@H]1C[C@H]2c3cc(NC(=O)NC4CCCC4)ccc3O[C@H]2[C@@H](CO)O1)NCc1cccnc1,3.1,1.3,-0.4,?,-8.1
C#CCOCCOCCOCCNc1nc(N2CCN(C(=O)C([C@@H](C)O)n3cc([C@@H](N)CCCCN)nn3)CC2)nc(N2CCN(C(=O)[C@H](CCCCN)n3cc([C@@H](N)CC(N)=O)nn3)CC2)n1 (some centres undefined),-5.8,45.0*,0.3,.,41.2
CCOn1c(=O)c(-c2cccc([N+](=O)[O-])c2)[n+]([O-])c2ccccc21,-3.3,-0.2,43.8*,2.7,1.0
COc1ccc(NC(=O)c2cccc(S(=O)(=O)N3CCc4ccccc43)c2)c(OC)c1,-4.2,-0.5,43.7*,-0.4,5.0

# Assay outcomes as filed in PubChem BioAssay.
